Most compounds without a hit are left out; they make up all but 0.71% or so of the library.
PI4K2A inh: qHTS for small molecular inhibitors of PI4K2A. Phosphatidylinositol 4-kinase type 2-alpha (Homo sapiens), Q9BTU6. purified PI4K2A, ADP-Glo luminescence, 1 h; active compounds read low. activity change, negative = inhibition, % at 76.9 µM. actives 0.13% (n = 420,000). AID 1346378, 2018; in the data active = activity change below about -50%; inconclusive = mostly about -30% to -49%;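 note: -100% = wells without enzyme as full effect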
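In this quantitative HTS, ADP production by PI4K2A was quantified luminescently after 1 h at ambient temperature; 100 microM adenosine served as plate-quality control.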
Coupling enz: qHTS Assay for Inhibitors of Fructose-1,6-bisphosphate Aldolase from Giardia Lamblia: Coupling assay counterscreen. coupling enzyme system counterscreen, AmpLite Red fluorescence. activity change, negative = inhibition, % at 58.2 µM, hits read low. actives 0.67% (n = 290,000). AID 2472, 2010; in the data active = activity change below about -30%
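First, compound is pin-transferred into glyceraldehyde-3-phosphate coupling-enzyme reagent at 57.5 uM final and held 10 min at RT. Next, substrate, coupling system and AmpLite Red are added. After 20 min RT, fluorescence (525/598 nm) is read.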
Eya2 inh: qHTS Assay for Inhibitors of the Phosphatase Activity of Eya2; Protein phosphatase EYA2 (Homo sapiens), O00167; recombinant Eya2, OMFP fluorescence dephosphorylation (OMFP is methylfluorescein phosphate); Potency, µM (doses to about 76.9 µM), inactives show top-dose activity, negative = inhibition, actives largely listed as inhibitors; actives 0.006% (n = 330,000); AID 488837, 2010; note: potency is the fitted concentration of half-maximal effect
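Eya2 protein (added as 0.2 uM solution) was preincubated with compound for 10 min at ambient temperature in 50 mM HEPES pH 7.5, 50 mM NaCl, 5 uM MgCl2, 0.05% BSA, 1 mM DTT. OMFP (added at 50 uM) then reacted 10 min; fluorescence read at 485/525 nm.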
USP1-UAF1 inh: Inhibitors of USP1/UAF1: Primary Screen; Ubiquitin carboxyl-terminal hydrolase 1 (Homo sapiens), O94782; recombinant USP1/UAF1, Ub-Rhodamine cleavage fluorescence; Potency, µM (titrated, usually from 57.1 µM), for inactives: at the top dose activity change, negative = inhibition, most hits filed as inhibitors; actives 0.23% (n = 390,000); AID 743255, 2014; note: potency is the fitted concentration of half-maximal effect; nearly all actives have a fitted effect of over 60% in size
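High-throughput fluorogenic screen: 1nM USP1/UAF1 complex, Ub-Rho substrate 150nM final, 50mM HEPES pH 7.8 with 0.5mM EDTA, 0.1 mg/ml BSA, 1mM TCEP and 0.01% Tween-20.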
USP2a block: qHTS Assay for Inhibitors of Ubiquitin-specific Protease USP2a Using CHOP2 as the Reporter. Ubiquitin carboxyl-terminal hydrolase 2 (Homo sapiens), O75604. USP2 core, Ub-CHOP2 coupled fluorogenic reporter, 485/531. Potency, µM (series often up to 38.3 µM), without a hit: top-dose activity change, negative = inhibition, hits mostly inhibitors. actives 0.01% (n = 330,000). AID 463254, 2010;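 note: potency is the fitted concentration of half-maximal effect; plate controls were DMSO wells for no effect and full inhibition by NEM control for full effect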
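Cell-free coupled assay: 10nM USP2 core preincubated 30min RT with compound in Tris-HCl pH 8.0/CaCl2/CHAPS buffer, then 25nM Ub-CHOP2 and 25nM reporter substrate; fluorescence (Ex 485/Em 531) read after 60min RT, normalized to NEM inhibition, concentration-response curves fitted.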
GALK inh: qHTS Assay for Inhibitors of Human Galactokinase (GALK). P51570. Purified GALK, Kinase-Glo residual ATP luminescence. Potency, µM (series often up to 57.5 µM), without a hit: at the highest dose activity change, negative = inhibition, usual class: inhibitors. actives 0.007% (n = 270,000). AID 1868, 2009; note: potency is the fitted concentration of half-maximal effect
Target sequence (P51570 whole entry, looked up): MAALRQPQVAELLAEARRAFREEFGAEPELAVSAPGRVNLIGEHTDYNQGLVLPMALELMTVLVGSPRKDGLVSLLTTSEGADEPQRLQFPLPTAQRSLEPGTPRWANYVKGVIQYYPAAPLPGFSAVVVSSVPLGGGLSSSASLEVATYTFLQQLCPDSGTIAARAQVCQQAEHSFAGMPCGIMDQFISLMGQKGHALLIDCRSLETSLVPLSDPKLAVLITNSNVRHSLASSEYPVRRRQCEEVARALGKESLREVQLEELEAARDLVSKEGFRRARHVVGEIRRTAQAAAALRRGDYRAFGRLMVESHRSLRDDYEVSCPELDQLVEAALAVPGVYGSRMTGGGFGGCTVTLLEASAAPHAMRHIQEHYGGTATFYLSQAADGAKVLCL
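Compounds were pin-transferred into ATP buffer (35 uM final), then GALK plus galactose (5 nM, 100 uM final) was added. After 1 h at room temperature, Kinase-Glo Plus was added and luminescence read after 10 min.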
Active calls of the source: *; [ ] = remark or other dose. Unless noted, calls come from the whole dose curve; as a rule, active = well fitted curve in the direction sought with a large enough effect; inconclusive = small, poorly fitted or top-dose-only effect, or another doubt; inactive = no such curve, though single readings can be large; an effect the other way counts as inactive or inconclusive. Unless noted, % is set by controls: 0 for no effect and ±100 for the full control effect.

For COC(=O)C1=C(C)OC(N)=C(C#N)C1c1cccnc1 (centres undefined) the results were PI4K2A inh -2, Coupling enz -3, Eya2 inh 5%, USP1-UAF1 inh -6%, USP2a block 1% and GALK inh -2%.
Screening COC(=O)c1nn(-c2ccc3c(c2)CCN3C(C)=O)cc1O returned PI4K2A inh -85*, Eya2 inh 4%, USP1-UAF1 inh 0%, USP2a block 0% and GALK inh 13%.
Screening COc1cc(/C=N/NC(=O)CSc2cc(C)c(Br)cc2C)ccc1O returned PI4K2A inh 4, Coupling enz 0, Eya2 inh 13%, USP1-UAF1 inh -20%, USP2a block -9% and GALK inh 1%.
`Cc1nnc(N/N=C/c2ccco2)n1N` gave PI4K2A inh inconclusive, Coupling enz -42*, Eya2 inh -13%, USP1-UAF1 inh -17%, USP2a block 2% and GALK inh 4%.
CCC(=O)NC1=C(Nc2ccc(N)cc2)C(=O)c2ccccc2C1=O was read as PI4K2A inh -14, Coupling enz -28, Eya2 inh -12%, USP1-UAF1 inh inconclusive and USP2a block 1%.
`CSCC[C@@H]1NC(=O)C/C=C\[C@@H](C)COC(=O)[C@@H](CCSC)NC(=O)C/C=C\[C@@H](C)COC1=O` gave Coupling enz 0.
Screening COc1cccc(NC2=C(NCCO)C(=O)c3ccccc3C2=O)c1 returned PI4K2A inh -28, Coupling enz -30*, Eya2 inh 2%, USP1-UAF1 inh inconclusive, USP2a block 0% and GALK inh 1%.
Screening CCOC(=O)OCC1OC(C#Cc2ccc(C)cc2C)C=CC1OC(=O)OCC (centres undefined) returned Coupling enz 1.
`COc1ccc(-c2nc3cnc(N4CCOCC4)nc3n(-c3ccc(OC)cc3)c2=O)cc1` gave Coupling enz -1.
`CSc1nc2ccc(NC(=O)NC(=O)c3c(F)cccc3F)cc2s1` gave PI4K2A inh -2, Coupling enz 2, Eya2 inh -2%, USP1-UAF1 inh -4% and USP2a block 6%.
Cc1nc2ccc(Cl)cc2nc(C)/c1=N\O was read as PI4K2A inh 1, Coupling enz -33*, Eya2 inh 23%, USP1-UAF1 inh inconclusive, USP2a block 8% and GALK inh -6%.
COC(=O)[C@]12C[C@H](CC(=O)NCC3CCCCC3)C(=O)N(CCc3ccc(OC)c(OC)c3)C1=C[C@H](COCc1ccccc1)O[C@@H]2C was read as PI4K2A inh -2.
CCNc1cccc2c1C(=O)N(C)C2=O was read as PI4K2A inh 4, Coupling enz -1, Eya2 inh 40%, USP1-UAF1 inh 16µM*, USP2a block inconclusive and GALK inh 0%.
`Cc1ccc(C)c2[nH]c(=O)c(CCNS(=O)(=O)c3ccccc3)cc12` gave PI4K2A inh -10, Coupling enz 0, Eya2 inh 1%, USP1-UAF1 inh -7%, USP2a block 1% and GALK inh 0%.
CCCNc1nc(C#N)nc(Nc2ccccc2)n1 was read as Coupling enz 0.
For CCOC(=O)c1cnc(-c2cccc(OC)c2)[nH]c1=O the results were PI4K2A inh -2, Coupling enz -33*, Eya2 inh 16%, USP1-UAF1 inh 0%, USP2a block 2% and GALK inh 1%.
For Cc1nn(-c2ccccn2)c2c1-c1nc(N)ncc1CC2 the results were PI4K2A inh -5, Coupling enz -47*, Eya2 inh -3%, USP1-UAF1 inh -19%, USP2a block 2% and GALK inh -1%.
CC(=O)Nc1ccc(S(=O)(=O)NC2=C(N3CCN(c4ccc(F)cc4)CC3)C(=O)c3ccccc3C2=O)cc1 was read as PI4K2A inh -27, Coupling enz -56*, Eya2 inh 4%, USP1-UAF1 inh inconclusive, USP2a block 0% and GALK inh -2%.
Screening NC(=O)c1cc[n+](CC2=C(C(=O)[O-])N3C(=O)[C@@H](NC(=O)Cc4cccs4)[C@H]3SC2)cc1 returned PI4K2A inh 0.
Cc1sccc1Br was read as PI4K2A inh 2.
CN(C)c1ccc(-c2[nH][nH]c(=O)c2NC(=O)c2ccccn2)cc1 was read as PI4K2A inh -64*.
For C=COCC1CN2C(CCC(C)C2c2ccc(Br)cc2)C(=O)O1 (centres undefined) the results were Coupling enz 1.
For O=C(O)c1cc(Nc2cc(Cl)c3nonc3c2[N+](=O)[O-])ccc1O the results were PI4K2A inh -59*, Coupling enz 9, Eya2 inh -9%, USP1-UAF1 inh inconclusive, USP2a block -11% and GALK inh -2%.
For CC(=O)c1cccc(-c2ccc3c(=O)[nH]c(Nc4ccccc4)cc3c2)c1 the results were PI4K2A inh inconclusive and USP1-UAF1 inh 3.2µM*.
For S=C(Nc1ccc2nsnc2c1)NC1CCCCC1 the results were PI4K2A inh inconclusive, Coupling enz -67*, Eya2 inh -20%, USP1-UAF1 inh -18%, USP2a block 0% and GALK inh -2%.
O=C(CN1CCN(Cc2ccc3c(c2)OCO3)CC1)Nc1ccc2c(c1)OCO2 was read as PI4K2A inh 3, Coupling enz 1, Eya2 inh -3%, USP1-UAF1 inh -10%, USP2a block 2% and GALK inh -3%.

Source: PubChem BioAssay
